High-throughput results deposited in PubChem BioAssay by National Center for Advancing Translational Sciences (NCATS).
Most compounds without a hit are left out; they make up all but 3.2% or so of the library.
AmpC inh no detg – qHTS Inhibitors of AmpC Beta-Lactamase (assay without detergent). P00811. AmpC nitrocefin hydrolysis, absorbance 480 nm, 0.0001% Triton. Potency, µM (doses to about 57.1 µM), most hits filed as inhibitors. 330,000 tested, 0.52% active. AID 485341, 2010; note: nearly all actives have a fitted effect of over 20% in size
Target sequence (P00811 whole entry, looked up): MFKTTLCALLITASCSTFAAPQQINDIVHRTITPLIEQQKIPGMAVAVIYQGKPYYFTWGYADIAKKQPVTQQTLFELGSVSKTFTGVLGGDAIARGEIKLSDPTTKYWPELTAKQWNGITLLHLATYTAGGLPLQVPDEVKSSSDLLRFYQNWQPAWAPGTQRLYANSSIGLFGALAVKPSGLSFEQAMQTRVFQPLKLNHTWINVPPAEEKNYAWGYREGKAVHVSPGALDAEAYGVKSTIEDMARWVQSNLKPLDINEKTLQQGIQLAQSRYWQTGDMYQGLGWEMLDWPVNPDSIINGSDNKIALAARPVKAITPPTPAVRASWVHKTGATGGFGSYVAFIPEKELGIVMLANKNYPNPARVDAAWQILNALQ
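AmpC (5.3 nM in the dispensed reagent) in 20 mM phosphate pH 7.0 with 0.01% (detergent screen) or 0.0001% Triton X-100 was preincubated with compounds for 15 min at room temperature. Nitrocefin was then added from an 800 uM solution, and hydrolysis was followed at 480 nm.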
Sm TGR block – qHTS Assay for the Inhibitors of Schistosoma Mansoni Peroxiredoxins; Potency, µM (titrated, usually from 114 µM), hits mostly inhibitors; AID 485364, 2010; purified TGR, DTNB reduction, TNB absorbance 405 nm; Schistosoma mansoni thioredoxin glutathione reductase (TGR), Q962Y6; 360,000 tested, 3% active; note: nearly all actives have a fitted effect of over 60% in size
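First, TGR (20 nM dispensed) and NADPH were mixed with compound. Second, a 15 min room-temperature incubation followed. Third, further NADPH and then DTNB were added to start the reaction. Finally, TNB absorbance was monitored kinetically.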
RE007 growth inh – qHTS Assay for Inhibitors of the HIV-1 protein Vpr | S. pombe RE007 Vpr strain, BacTiter-Glo ATP luminescence, 24 h | Potency, µM (series often up to 92.2 µM), hits mostly inhibitors | 360,000 tested, 0.21% active | AID 651644, 2012; active = well fitted falling curve with a large enough effect; inconclusive = small, poorly fitted or top-dose-only effect; inactive = no such curve, though single readings can be large or run the other way; note: nearly all actives have a fitted effect of over 50% in size
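Fission yeast RE007 carrying one integrated HIV-1 vpr copy, seeded at OD 0.01 in PMG+AL medium with 23 nL pinned compound. Grown 24 h at 30 degrees; viability read by BacTiter-Glo luminescence after 5 min.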
AmpC detergent – qHTS Inhibitors of AmpC Beta-Lactamase (assay with detergent). AmpC hydrolysis of nitrocefin, absorbance 480 nm, 0.01% Triton. Potency, µM (titrated, usually from 114 µM), actives largely listed as inhibitors. 370,000 tested, 0.041% active. AID 485294, 2010; note: nearly all actives have a fitted effect of over 25% in size
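AmpC (5.3 nM in the dispensed reagent) in 20 mM phosphate pH 7.0 with 0.01% (detergent screen) or 0.0001% Triton X-100 was preincubated with compounds for 15 min at room temperature. Nitrocefin was then added from an 800 uM solution, and hydrolysis was followed at 480 nm.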
AMA1-RON2 inh – qHTS for Inhibitors of AMA1-RON; Towards Development of Antimalarial Drug Lead: Primary Screen; Plasmodium falciparum AMA1 (3D7) - RON2 peptide interaction; Potency, µM (titrated, usually from 58.2 µM), most hits filed as inhibitors; 360,000 tested, 0.2% active; AlphaScreen AMA1-biotinylated RON2 peptide binding; note: nearly all actives have a fitted effect of over 45% in size
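AMA1 (3D7) with his tag at 25 nM final met compounds first, then biotinylated RON2 peptide at 25 nM; detection used donor plus acceptor beads, 10 µg/mL apiece, read by AlphaScreen after 30 min at room temperature.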
Numbers stand for hits; i = inactive; ? = inconclusive; nt = no result shown; ! = repeats disagree; [ ] = remark or other dose. Unless noted, calls come from the whole dose curve; as a rule, active = well fitted curve in the direction sought with a large enough effect; inconclusive = small, poorly fitted or top-dose-only effect, or another doubt; inactive = no such curve, though single readings can be large; an effect the other way counts as inactive or inconclusive.

SMILES	AmpC inh no detg	Sm TGR block	RE007 growth inh	AmpC detergent	AMA1-RON2 inh
CCOC(=O)Cn1nc(-c2ccccc2)c2cnc3ccc(OCC)cc3c21	nt	i	nt	i	nt
CCOc1ccc(NC(=O)CN2CCCN(Cc3cc(C)ccc3C)S2(=O)=O)cc1	nt	i	nt	i	nt
N#CC1=C(N)C2=CCCC[C@H]2[C@H](c2ccc(Br)cc2)C1(C#N)C#N	i	32µM	i	i	i
NC(=O)c1ccc(NC(=O)CSc2nc3ccccc3c(=O)n2CCCN2CCOCC2)cc1	i	i	i	i	i
CC1(C)CC2(C)OC(=N)C1(C#N)C2(C#N)C#N (centres undefined)	i	13µM	i	i	i
COc1ccc([C@]23Cc4ccccc4C(O2)c2c(c4ccc(OC)cc4oc2=O)O3)cc1	i[11.4 µM]	?	nt	?	nt
Cc1ccc(C)c(Cn2c(=O)n(-c3ccc(Cl)cc3)c(=O)c3c(C)c(C)sc32)c1	nt	i	nt	i	nt
COc1cc(OC)c2cc(C(=O)N/N=C/c3cccc(OC)c3O)[nH]c2c1	0.4µM	i	i	i	i
CC1CCCCN1CC(=O)c1c[nH]c2ccccc12 (centres undefined)	i	i	i	i	i
NC(=O)[C@@H]1CCCNc2c(I)cc([N+](=O)[O-])cc2C(=O)N[C@@H](CO)C(=O)N[C@@H](Cc2ccc(O)cc2)C(=O)N1	i	i	i	i	i
CCN1CCCc2cc(CN(CCN3CCOCC3)C(=S)Nc3ccccc3C)ccc21	i	i	i	i	i
Cc1c(C(c2ccc(O)cc2)c2c(C)n(C)n(-c3ccccc3)c2=O)c(=O)n(-c2ccccc2)n1C	i	i	i	i	i
Nc1ncc2c(n1)CC(c1ccco1)CC2=O (centres undefined)	i	50µM	i	i	i
COC(=O)c1c(N2C(=O)[C@H]3[C@@H](C2=O)[C@]2(C(=O)Nc4c2ccc(C)c4C)N2CCC[C@@H]32)sc(C)c1C	i	56µM	nt	i	i
Cc1ccc(CNC(=O)CSc2nc3ccccc3nc2Cc2ccc(C)cc2)cc1	nt	i	nt	i	nt
Cc1ccc(C2=NC(c3ccc(F)cc3)=Nc3ccc(C)cc3N2)cc1	nt	i	nt	i	nt
COc1ccc(NC(=O)c2c(NCc3cccs3)sc3c2CCCC3)cc1	nt	32µM	nt	i	nt
CC(=O)Nc1ccc(NC(=S)NC(=O)/C=C/c2ccco2)cc1	i	18µM	i	i	i
Cc1ccc(NC(=S)Nc2cccc(S(=O)(=O)Nc3c(C)n(C)n(-c4ccccc4)c3=O)c2)cc1	i	50µM	i	i	i
Cn1c(=S)c2[nH]c(SCCN3CCCC3)nc2n(C)c1=O	i	40µM	nt	i	i
CN(C)c1ccc(C(C(=O)NC2CCCC2)N(Cc2cccnc2)C(=O)c2snc(C(N)=O)c2N)cc1 (centres undefined)	i	i	?	i	i
CCc1ccc(NC(=O)N(CCN2CCOCC2)Cc2ccc3c(c2)CCCN3CC)cc1	i	i	i	i	?
O=C(CSc1ccc(Cl)cc1)N/N=C/c1ccc([N+](=O)[O-])o1	i	5.6µM	i	i	i
CCS(=O)(=O)N1N=C(c2cccc(NS(C)(=O)=O)c2)CC1c1ccccc1 (centres undefined)	i	i	i	i	i
CCOc1ccc(S(=O)(=O)N2CCN(c3c(C)cccc3C)CC2)c2ccccc12	nt	i	nt	i	nt
SMILES	AmpC inh no detg	Sm TGR block	RE007 growth inh	AmpC detergent	AMA1-RON2 inh
O=C(CNC(=O)c1ccccc1)OCc1cc(=O)n2ccsc2n1	nt	i	nt	i	nt
Cc1ccc(S(=O)(=O)c2ccc([N+](=O)[O-])o2)cc1	nt	nt	7.9µM	nt	i
Cc1cc(C)cc(NC(=O)N2CCC(C(N)=O)(N3CCCCC3)CC2)c1	nt	?	nt	i	nt
CN(C)CCNc1nc(-c2ccco2)c2c(c1C#N)CC(C)(C)OC2	i	i	i	i	i
O=C(Nc1ccncc1)C1CCCN(S(=O)(=O)c2cccc3cccnc23)C1 (centres undefined)	44.7µM	i	i	?	i
CC1CCCCN1CC(=O)c1ccc2cc[nH]c2c1 (centres undefined)	i	8.91µM	i	i	i
NS(=O)(=O)c1cccc(NC(=O)CSc2nc3ccccc3c(=O)n2CCCN2CCOCC2)c1	32µM	i	i	i	i
CCOc1ccc2cc(S(=O)(=O)N3CCOCC3)ccc2c1	0.4µM	i	i	i	i
C/C(=N\NC(=O)c1ccc(NS(=O)(=O)c2cccs2)cc1)c1ccc(Cl)cc1	?	i	i	?	i
Cc1cc2[nH]c(=O)c(=O)[nH]c2cc1S(=O)(=O)N1CCN(c2cccc(C(F)(F)F)c2)CC1	3.2µM	i	i	i	i
COc1ccc(Cl)cc1NC(=O)Cn1c(=O)c(-c2ccccc2NC(C)=O)nc2ccccc21	nt	i	nt	i	nt
COc1ccccc1N1CCN(C(=O)/C=C/c2ccccc2)CC1	i	i	i	?	i
CCCn1c(NCc2ccc3c(c2)OCO3)nc2ccccc21	i	89.1µM	i	i	i
N/C(CS(=O)(=O)c1ccccn1)=N\OC(=O)c1ccc(Cl)cc1	i	i	i	i	?
CCSc1nc(-c2ccccc2)c(C#N)c(=O)[nH]1	2.24µM	i	i	i	i
Cc1ccccc1NC1c2ccccc2C(=O)N1Cc1ccco1 (centres undefined)	i	20µM	i	i	i
O=C1NCCCc2c1oc1cc(Br)c(O)c(Br)c21	i	i	i	i	?
CCOC(=O)c1n[nH]n2c1nc(=S)c1ccccc12	i	11µM	i	i	i
CCOc1c(C=C(C#N)C#N)c2ccccc2n1CC	i	28µM	i	?	i
CC(C)c1ccc(C(=O)Nc2cc(-c3ccccc3F)nn2-c2ccccc2)cc1	nt	i	nt	i	nt
Cn1c2cc(B(O)O)sc2c2cnn(Cc3c(F)cccc3F)c(=O)c21	5.62µM	i	nt	2.51µM	nt
Cc1ccc(C(C(=O)NCc2ccco2)N(Cc2ccco2)C(=O)CNC(=O)c2ccco2)cc1 (centres undefined)	i	44.7µM	i	i	i
O=C(Nc1cccc(NC(=O)c2cccs2)c1)c1ccc2c(c1)OCO2	10µM	i	i	?	i
O=C(NCCC(=O)N1CCN(c2ccc(F)cc2)CC1)c1ccco1	i	44.7µM	i	?	i
CCc1nn(CC(=O)NC2CC2)c(=O)c2cc3ccccc3n12	nt	i	nt	i	nt
CCOCCCNC1=C(Cl)C(=O)c2ccccc2C1=O	i	1.78µM	?	i	?
Cc1ccc(N2C(=O)c3ccccc3C2C(=O)c2ccc(C)c(C)c2O)cc1 (centres undefined)	i	4.5µM	i	i	?
Cc1ccc(OCC(=O)N(Cc2ccc(Cl)cc2)Cc2ccco2)cc1C	nt	i	nt	i	nt
CNC(=O)COc1ccc(NC(=O)CCn2nc(-c3ccc(C)cc3)c3ccccc3c2=O)cc1	nt	i	nt	i	nt
CCC(O)(CC)C(=O)NN(C(=O)CCl)c1ccccc1	i	22µM	i	i	i
